# Measurements: PubChem BioAssay AID1259415 (National Center for Advancing Translational Sciences (NCATS), 2018)
# Several values for one entry are separate records, joined by “and”; a condition that tells them apart may be missing. Equal values may be shown once. The campaign covered roughly 410,000 compounds. About 18,000 (4.4%) were called active. Not shown: some 7% with an inconclusive outcome. This is one part of a sample in which actives are shown more often than they occur. Values without a mark were called inactive. No stated cut-off is given here; in the data, active means activity change below about -60%; inconclusive means no clear call, values can overlap the other calls; inactive means above about -39%.
# Experiment: qHTS Assay for inhibitors of the human cytomegalovirus (HCMV)
# Settings: HFF cells, HCMV-luciferase reporter, 72 h; at 57.5 µM; hits give low values
# In short: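 After 16 h attachment at 37C, HFF cells received test compound and HCMV-luciferase (1 PFU/cell); reporter luminescence read 72 h later, data normalized against buffer-only and known inhibitor Salinomycin.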
# On the % scale 0 is the no-effect control and ±100 the full control effect.
row,SMILES,"activity change, negative = inhibition"
1,COc1ccccc1NC(=O)C1CCN(C(=O)c2ccc(C(C)(C)C)cc2)CC1,28.4%
2,COc1ccc(-c2ccc(=O)n(CC(=O)Nc3ccc(Br)cc3F)n2)cc1,-10.5%
3,CCOc1cc(-c2cc(-c3ccc(NC(C)=O)cc3)nc(N)c2C#N)ccc1O,-70.4% (active)
4,CCC(=O)N1CCc2cc(S(=O)(=O)NC(C(=O)N3CCc4ccccc4C3)C(C)C)ccc21 (stereo unspecified),-14.7%
5,CCCNC(=O)C1CCN(c2nc3ccc(C)cc3[nH]2)CC1,0% (active)
6,CC(=O)Nc1cccc(NC(=O)CSc2nccn2Cc2ccc3c(c2)OCO3)c1,-12.3%
7,COc1ccc(C(=O)N2CCCC(C(=O)c3ccccc3OC)C2)cc1OC (stereo unspecified),-10.3%
8,COc1ccc(NC(=O)C2(C)Cc3c(-c4cccc(NC(C)=O)c4)ccnc3O2)cc1 (stereo unspecified),-77.2% (active)
9,Cc1ccc(NC(=O)COC(=O)C2CC2)cc1S(=O)(=O)N1CCOCC1,-3.87%
10,COc1ccc(OC)c(C2C3=C(N=c4s/c(=C\c5cccc(O)c5)c(=O)n42)c2ccccc2CC3)c1 (stereo unspecified),-92.5% (active)
11,CCOC(=O)C1SC2(C(F)(F)C(F)F)CC1(O)c1c(c(OC)c3occc3c1OC)O2 (stereo unspecified),-23.2%
12,CSc1nsc(NC(=O)Nc2ccccc2)n1,-76.6% (active)
13,c1ccc(C(=NNc2nc3ccccc3s2)c2ccccn2)cc1,-99.2% (active)
14,COc1ccccc1C(c1nnnn1C(C)(C)C)N1CCN(Cc2ccccc2)CC1 (stereo unspecified),-19.3%
15,Cc1ccccc1CN1CCC(CNC(=O)c2c(C)oc3ncnc(N4CCCCC4)c23)CC1,-4.04%
16,Cc1nc(Nc2ccccc2F)c2nnn(Cc3ccccc3Cl)c2n1,33.3%
17,COc1ccc(Cl)cc1NC(=O)CSc1nc(=O)[nH]c2c1CCCC2,31.1%
18,CCCCC(=O)NNC(=S)NC(=O)C(c1ccccc1)c1ccccc1,-31.6%
19,Cc1cc(C(=O)N2CCC(C(=O)O)CC2)c(C(F)(F)F)o1,0.635%

row,SMILES,"activity change, negative = inhibition"
1,O=C(Cn1c(=O)n(Cc2ccccc2)c(=O)c2sc3ccccc3c21)Nc1ccccc1F,20.5%
2,Cn1nc(-c2ccccc2)c2cc([N+](=O)[O-])ccc21,-91.8% (active)
3,COC(=O)C(C)N=Cc1ccccc1 (stereo unspecified),-19.2%
4,Cc1cc(F)ccc1S(=O)(=O)Nc1ccc(C(=O)N(C)Cc2ccco2)cc1,-17.3%
5,COc1ccc(C(CNC(=O)c2ccc(NS(=O)(=O)c3ccc(F)c(C)c3)cc2)N(C)C)cc1 (stereo unspecified),-9.49%
6,COc1ccc(-c2noc(CSc3nc(C)cc(=O)[nH]3)n2)cc1OC,14.1%
7,CC(=O)c1c(C)[nH]c(C(=O)COc2ccc3c(C)cc(=O)oc3c2)c1C,-31.5%
8,COc1cc(Br)cc2cc(S(=O)(=O)c3ccccc3)c(=O)oc12,14.3%
9,COc1cc(OC)c(C(=O)NC2CC(C)(C)NC(C)(C)C2)cc1OC,37.1%
10,CC(NC(=O)c1ccccc1F)c1cccc2ccccc12 (stereo unspecified),-5.98%
11,CCOC(=O)c1nnn(-c2nonc2-n2cccc2)c1CN1CCOCC1,-19.5%
12,COc1ccc(-c2cc(=O)oc3cc(OCC(=O)N(C)C4CCS(=O)(=O)C4)ccc23)cc1 (stereo unspecified),4.48%
13,COc1ccccc1CNC(=O)c1ccccc1NC(=O)c1nsc2ccccc12,12.6%
14,Cc1ccc(CN2CCNC(=O)C2CC(=O)NCc2csc(C(C)C)n2)cc1 (stereo unspecified),6.06%
15,O=C(O)c1ccc(Nc2nc(-c3ccccc3)c3cc(Br)ccc3n2)cc1,27.8%
16,COc1ccc2nc3n(c(=O)c2c1)-c1ccc(Cl)cc1C(=O)NC3Cc1ccccc1 (stereo unspecified),-25.7%
17,CCOC(=O)c1c(CN2CCOCC2)n(-c2ccccc2)c2ccc(O)cc12,-73% (active)
18,COc1ccc(NC(=O)c2cnc(Nc3ccc(C)c(Cl)c3)c3ccccc23)cc1OC,-10.9%
19,CCCCn1c(=N)c(S(=O)(=O)c2ccccc2)cc2c(=O)n3cccc(C)c3nc21,12.5%

row,SMILES,"activity change, negative = inhibition"
1,Cc1ccccc1-c1nc2scc(CCNC(=O)C(=O)Nc3ccc(F)cc3F)n2n1,2.08%
2,CC1CCN(c2ccc(S(=O)(=O)Nc3cc(C(=O)O)cc(C(=O)O)c3)cc2[N+](=O)[O-])CC1,31%
3,COc1cc2[nH]c(=S)n(Cc3ccc(F)cc3)c(=O)c2cc1OC,-63.8% (active)
4,O=C(Cn1cc(C(=O)c2cccs2)c2ccccc21)NCc1cccs1,-5.26%
5,CCCCCn1nnnc1C1c2ccccc2C(=O)N1Cc1ccco1 (stereo unspecified),-25.7%
6,Cn1c(=O)n(C)c2cc(NS(=O)(=O)c3ccc(F)cc3)ccc21,1.03% and 221%
7,O=C(COC(=O)c1cncc(Br)c1)Nc1ccc(S(=O)(=O)N2CCOCC2)cc1,-8.88%
8,COc1ccccc1N1CCN(C2C(=O)c3ccccc3N2C(C)=O)CC1 (stereo unspecified),0%
9,CCOc1ccc(Br)cc1CSC(=N)N,-73.3% (active)
10,COc1cc(Cl)c(C)cc1Nc1nnc(-n2nc(C)cc2C)c2ccccc12,16.8%
11,Cn1nc(C(=O)OCC(=O)N(Cc2ccccc2)C(C)(C)C)c2ccccc2c1=O,2.54%
12,O=C(c1cccs1)c1cn(CCOc2ccc(Cl)cc2)c2ccccc12,-4.55%
13,CCN(CCCCOC(=O)c1ccc(OC)c(OC)c1)C(C)Cc1ccc(OC)cc1 (stereo unspecified),-37%
14,Cc1cc(C)cc(NC(=O)Cc2csc(C)n2)c1,53.8%
15,O=[N+]([O-])c1ccc(NC(=S)N2CCN(c3ccccn3)CC2)cc1,-38.3%
16,CC1CCc2noc(NC(=O)c3ccc([N+](=O)[O-])cc3)c2C1 (stereo unspecified),26.6%
17,Cc1oc2cc3oc(=O)ccc3cc2c1C,57.6%
18,Brc1ccc2ncnc(NCc3cccnc3)c2c1,-65.9% (active)
